Among the data in PubChem BioAssay are period change values, retold here.

Unmarked numbers belong to inactive results. How the calls were made is not given here.

This test in a line: circadian clock period modulators, cell-based, LOPAC library, luminescence reporter (AID 2774).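 Further: values are relative to mean of DMSO wells on each plate.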 To be noted: circadian reporter cells, at 7 µM, actives lie on both sides.
In the case of `CCn1c(=O)c2[nH]c(-c3ccccc3)nc2n(CC)c1=O`, the period change was -0.165 h.

On to `CCN(CC)C(C)C(=O)N1c2ccccc2Sc2ccccc21` (configuration not stated), for which the period change was 0.095 h.

Turning to `CN(Cc1cnc2nc(N)nc(N)c2n1)c1ccc(C(=O)N[C@H](CCC(=O)O)C(=O)O)cc1`, the period change is 0.095 h.

With `O=C(Cc1ccc(Cl)c(Cl)c1)OCCN1CCCC1`, the period change is -0.095 h.

On to `CNC(=O)[C@H]1O[C@@H](n2cnc3c(N)ncnc32)C(O)[C@H]1O` (some centres not stated), for which the period change is 0.045 h.

With `COc1cc2nc(N3CC=[N+](C(=O)c4ccco4)CC3)nc(N)c2cc1OC`, the period change is 0.01 h.

For `N#CC(Cc1ccc(O)c(O)c1)C(=O)N1CCc2ccccc21` (configuration not stated), the period change was 0.025 h.
